The AC50 is the concentration giving half of the maximal activity seen.

The nature of assay [1]: ATG_CRE_CIS: Attagene CIS-FACTORIAL HepG2 Assay for human cAMP Responsive Element (CRE) binding protein 3 (AID 2282926). The settings on record: HepG2 CRE cis-reporter, Attagene multiplexed mRNA; actives raise or lower the signal. The essentials:
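We dosed HepG2 cells bearing multiple cis-promoter reporter units for 24 h and measured reporter mRNA by RT-PCR with capillary electrophoresis detection. Bidirectional concentration-response fitting used DMSO as negative control.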

The target of assay [2] is CCAAT/enhancer-binding protein beta (Homo sapiens) (UniProt P17676). In words: ATG_C_EBP_CIS: Attagene CIS-FACTORIAL HepG2 Assay for human CCAAT/Enhancer Binding Protein (C/EBP) beta (AID 2282927). The settings on record: HepG2 Attagene cis-factorial transcription factor reporter; actives raise or lower the signal. The essentials:
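Chemical-treated HepG2 cells (24 h) bearing cis-regulated reporter constructs were processed for total RNA, then reverse transcription, PCR amplification, fluorescent primer extension and fragment analysis; gain- and loss-of-signal were fitted against DMSO.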

Assay [3] can be described thus: ATG_CMV_CIS: Attagene CIS-FACTORIAL HepG2 Assay for human CMV (Internal Marker) (AID 2282928).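 Also: endpoint acts as a background internal control marker rather than a target.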 Particulars: HepG2 CMV promoter reporter, transcription factor profiling; actives raise or lower the signal. Summed up:
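CMV internal-marker background readout in transiently transfected HepG2 cells bearing cis-regulated reporter units. Reporter mRNA is measured 24 h after dosing by RT-PCR and capillary electrophoresis, with bidirectional fitting against DMSO.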

Assay [4] in a line: ATG_DR4_LXR_CIS: Attagene CIS-FACTORIAL HepG2 Assay for human Liver X Receptor (LXR), DR4 submotif (AID 2282929). The settings on record: HepG2 Attagene DR4 cis-reporter, mRNA transcription; actives raise or lower the signal. Summed up: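 DR4 cis-reporter in HepG2, 24 h exposure. Detection: RT-PCR, 6-FAM labelling, CE fragment analysis. Endpoint fitted bidirectionally, DMSO = baseline.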

Assay [5] in a line: ATG_AP_1_CIS: Attagene CIS-FACTORIAL HepG2 Assay for human Activator Protein 1 (AP-1) (AID 2282931). Particulars: HepG2 Attagene cis-factorial AP-1 reporter mRNA; actives raise or lower the signal. Summed up: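 Cis-regulated reporter units transiently expressed in HepG2 report endogenous transcription-factor activity. Signal: reporter mRNA at 24 h, via RT-PCR and fluorescent capillary electrophoresis. Endpoint derived by bidirectional fitting, DMSO as negative control.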

Assay [6] can be described thus: ATG_AP_2_CIS: Attagene CIS-FACTORIAL HepG2 Assay for human Activator Protein 2 (AP-2) (AID 2282932). The settings on record: HepG2 AP-2 cis-reporter, Attagene transcription factor profiling; actives raise or lower the signal. Summed up:
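Bidirectional curve fitting against DMSO was applied to reporter mRNA signals from HepG2 cells 24 h after dosing. Cis-promoter reporter units, transiently transfected, were read by RT-PCR plus capillary electrophoresis.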

The nature of assay [7]: ATG_BRE_CIS: Attagene CIS-FACTORIAL HepG2 Assay for human Bone Morphogenetic Protein (BMP) Response Element (BRE) (AID 2282933). Particulars: HepG2 BMP response element reporter, Attagene transcription factor profiling; actives raise or lower the signal. Summed up: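 HepG2 cells transiently transfected with CIS reporter units (endogenous TF activity, BMP response element), dosed 24 h. Reporter mRNA quantified by RT-PCR, fluorescent labelling and capillary electrophoresis; bidirectional fit vs DMSO baseline.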

Assay [8] deals with Transcription factor E2F1 (Homo sapiens) (UniProt Q01094). In words: ATG_E2F_CIS: Attagene CIS-FACTORIAL HepG2 Assay for human E2F Transcription Factor 1 (AID 2282935). The settings on record: HepG2 Attagene cis-reporter, E2F reporter RNA transcripts; actives raise or lower the signal. Summed up: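 Multiplexed cis-reporter assay: HepG2, transient transfection, 24 h dosing, mRNA quantitation by labeled RT-PCR and CE.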

The nature of assay [9]: ATG_E_Box_CIS: Attagene CIS-FACTORIAL HepG2 Assay for human Enhancer Box (E-box) (AID 2282936). Particulars: HepG2 E-box cis-reporter transcription, actives raise or lower the signal. The essentials:
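Multiplexed CIS reporter system in transiently transfected HepG2 cells measures native transcription factor activity. Reporter RNA after 24 h exposure is profiled by RT-PCR-capillary electrophoresis.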

Assay [10] can be described thus: ATG_M_61_CIS: Attagene CIS-FACTORIAL HepG2 Assay for M61 Transcription Factor (Internal Marker) (AID 2282937). The settings on record: HepG2 Attagene CIS-FACTORIAL M61 internal marker reporter; actives raise or lower the signal. The essentials:
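Background-control endpoint: HepG2 cells with cis-regulated reporter constructs, 24 h exposure, reporter mRNA detected via fluorescent primer extension and capillary electrophoresis; values from bidirectional fitting with DMSO baseline.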

The nature of assay [11]: ATG_EGR_CIS: Attagene CIS-FACTORIAL HepG2 Assay for human Early Growth Response 1 (EGR1) (AID 2282938). The settings on record: HepG2 Attagene CIS-FACTORIAL EGR reporter mRNA; actives raise or lower the signal. Summed up:
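Endpoint derived by bidirectional fitting versus DMSO vehicle. Method: cis-promoter reporter units transfected into HepG2, 24 h dosing, RNA isolation, RT-PCR with 6-FAM primer extension and HpaI digestion, then capillary electrophoresis fluorescence detection.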

The nature of assay [12]: ATG_Ets_CIS: Attagene CIS-FACTORIAL HepG2 Assay for human Erythroblast Transformation Specific (ETS) (AID 2282941). The settings on record: HepG2 ETS cis-reporter transcription, actives raise or lower the signal. The essentials:
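HepG2 cells transfected with multiple cis-regulated reporter units measuring endogenous ETS-driven transcription, 24 h after dosing. Reporter mRNA quantified by RT-PCR with capillary electrophoresis; bidirectional fit relative to DMSO.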

Assay [13] is described as follows: ATG_FoxO_CIS: Attagene CIS-FACTORIAL HepG2 Assay for human Forkhead box O (FoxO) (AID 2282943). The settings on record: HepG2 Attagene cis-reporter, FoxO element, mRNA; actives raise or lower the signal. Summed up:
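24 h chemical exposure, HepG2 with transient cis-MRTU transfection. RNA extraction, oligo(dT) RT, reporter-specific PCR, primer-extension labelling, HpaI digestion, CE fragment analysis; bidirectional fit, DMSO baseline.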

A short description of assay [14]: ATG_GATA_CIS: Attagene CIS-FACTORIAL HepG2 Assay for human GATA Binding Protein (AID 2282944). Particulars: HepG2 GATA cis-element reporter, Attagene multiplex mRNA; actives raise or lower the signal. The essentials: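 HepG2 cells transiently transfected with multiplexed cis-element reporter units measure endogenous GATA activity; after 24 h compound exposure, reporter mRNA quantified by RT-PCR and capillary electrophoresis. Changes fitted in both directions vs DMSO.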

The nature of assay [15]: ATG_GLI_CIS: Attagene CIS-FACTORIAL HepG2 Assay for human Zinc Finger Protein GLI1 (AID 2282945). Particulars: HepG2, Attagene cis-factorial reporter mRNA, GLI element; actives raise or lower the signal. Summed up:
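HepG2 cells transiently transfected with cis-promoter multiplexed reporter units report endogenous transcription factor activity. After 24 h chemical exposure, reporter mRNA was quantified by RT-PCR, 6-FAM labelling, HpaI digestion and capillary electrophoresis, with bidirectional fitting against DMSO.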

The nature of assay [16]: ATG_ISRE_CIS: Attagene CIS-FACTORIAL HepG2 Assay for human Interferon Regulatory Factor 1 (IRF1) binding to an Interferon-Stimulated Response Element (ISRE) (AID 2282948). Particulars: HepG2 ISRE cis-reporter (Attagene), mRNA transcription readout; actives raise or lower the signal. Summed up: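 Transiently transfected HepG2 cells carrying cis-element reporter units, dosed 24 hours. Reporter mRNA quantified by RT-PCR, fluorescent primer extension, HpaI digestion and capillary electrophoresis. Bidirectional fitting relative to DMSO.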

Assay [17] can be described thus: ATG_M_32_CIS: Attagene CIS-FACTORIAL HepG2 Assay for M32 Transcription Factor (Internal Marker) (AID 2282949).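 Also: background control marker of the multiplexed CIS panel rather than a real target.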 The settings on record: HepG2 Attagene cis-factorial M32 reporter, mRNA; actives raise or lower the signal. The essentials: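 HepG2 cells transiently transfected with multiplexed cis-regulated reporter units, dosed 24 h. Reporter mRNA quantified by RT-PCR, 6-FAM labelling, HpaI digestion and capillary electrophoresis; bidirectional fit vs DMSO.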

Assay [18] can be described thus: ATG_M_06_CIS: Attagene CIS-FACTORIAL HepG2 Assay for M06 Transcription Factor (Internal Marker) (AID 2282950). Particulars: HepG2 Attagene CIS-FACTORIAL M06 internal marker reporter; actives raise or lower the signal. Summed up:
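Internal background marker within multiplexed cis-reporter HepG2 system. Cells transiently transfected, dosed 24 h; reporter mRNA measured by RT-PCR, HpaI digestion and capillary electrophoresis. Bidirectional fit relative to DMSO.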

For assay [19], the target named is Paired box protein Pax-6 (Homo sapiens) (UniProt P26367). The assay can be described thus: ATG_Pax6_CIS: Attagene CIS-FACTORIAL HepG2 Assay for human Paired Box 6 (PAX6) (AID 2282956). Particulars: HepG2 CIS-FACTORIAL PAX6 reporter transcription, RNA readout; actives raise or lower the signal. The essentials:
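HepG2 cells transiently transfected with cis-promoter-driven multiplexed reporter units sensing endogenous transcription factor activity; 24 h chemical exposure. Reporter mRNA quantified by RT-PCR, 6-FAM labelling, HpaI digestion and capillary electrophoresis; bidirectional fit versus DMSO baseline.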

Assay [20] is described as follows: ATG_PXRE_CIS: Attagene CIS-FACTORIAL HepG2 Assay for human Pregnane X Receptor Element (PXRE) (AID 2282957). The settings on record: HepG2 Attagene CIS-FACTORIAL PXRE reporter, mRNA; actives raise or lower the signal. Summed up:
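Transiently transfected HepG2 cells were dosed and incubated for 24 h. RNA was then isolated, DNase-treated, reverse-transcribed and reporter sequences amplified. Labeled, HpaI-digested fragments were quantified by capillary electrophoresis against DMSO.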

Structures are written as SMILES. The source made the active and inactive calls. The calls were made as follows: active = hit-call score of the fitted dose curve at least 0.9, where 1 is the maximum; inactive = score below 0.9.

Transcription factor E2F1 (Homo sapiens), sequence (Q01094 whole entry, looked up): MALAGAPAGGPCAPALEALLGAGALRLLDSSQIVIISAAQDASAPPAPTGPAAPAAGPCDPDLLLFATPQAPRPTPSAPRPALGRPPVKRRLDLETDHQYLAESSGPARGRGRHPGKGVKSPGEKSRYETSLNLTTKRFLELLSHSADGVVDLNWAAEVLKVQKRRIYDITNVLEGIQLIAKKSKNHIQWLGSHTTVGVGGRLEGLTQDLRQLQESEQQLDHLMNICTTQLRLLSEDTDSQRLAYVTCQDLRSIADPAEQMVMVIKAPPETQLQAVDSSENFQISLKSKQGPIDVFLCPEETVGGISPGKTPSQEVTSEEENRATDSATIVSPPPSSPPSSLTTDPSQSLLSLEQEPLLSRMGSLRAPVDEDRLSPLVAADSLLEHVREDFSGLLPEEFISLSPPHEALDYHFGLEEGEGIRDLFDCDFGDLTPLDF
CCAAT/enhancer-binding protein beta (Homo sapiens), sequence (P17676 whole entry, looked up, the tested form may be a part): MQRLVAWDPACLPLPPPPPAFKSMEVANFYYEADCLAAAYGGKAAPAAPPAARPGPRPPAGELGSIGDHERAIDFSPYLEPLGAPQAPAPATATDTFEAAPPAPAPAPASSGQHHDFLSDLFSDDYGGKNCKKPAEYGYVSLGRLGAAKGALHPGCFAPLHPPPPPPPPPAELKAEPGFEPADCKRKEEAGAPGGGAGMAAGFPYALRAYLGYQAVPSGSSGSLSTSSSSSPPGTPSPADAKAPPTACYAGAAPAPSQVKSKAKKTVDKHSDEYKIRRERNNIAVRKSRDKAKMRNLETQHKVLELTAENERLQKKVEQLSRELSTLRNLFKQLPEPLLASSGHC
Paired box protein Pax-6 (Homo sapiens), sequence (P26367 whole entry, looked up): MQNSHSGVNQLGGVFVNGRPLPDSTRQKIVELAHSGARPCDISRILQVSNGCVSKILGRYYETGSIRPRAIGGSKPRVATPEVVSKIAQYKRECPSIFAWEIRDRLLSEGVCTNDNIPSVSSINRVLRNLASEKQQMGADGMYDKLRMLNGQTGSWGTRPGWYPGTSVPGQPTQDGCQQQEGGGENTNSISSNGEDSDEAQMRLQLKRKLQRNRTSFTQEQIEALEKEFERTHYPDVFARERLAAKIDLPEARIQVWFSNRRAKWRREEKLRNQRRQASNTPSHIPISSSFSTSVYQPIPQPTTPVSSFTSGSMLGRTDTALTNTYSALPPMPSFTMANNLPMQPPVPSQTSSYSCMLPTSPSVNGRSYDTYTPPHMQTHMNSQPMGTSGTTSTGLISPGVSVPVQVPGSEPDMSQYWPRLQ

With `O=S(=O)(O)c1cccc2ccccc12`, the call in assay [1], in [2], in assay [3], in [4], in [5] and in [6] was inactive. Besides, the molecule was called inactive in assay [7], in [8], in [9], in assay [10], in [11] and in assay [12]. In addition, the molecule was called inactive in [13], in assay [14], in assay [15], in assay [16], in assay [17] and in assay [18]. Moreover, the result in [19] and in assay [20] was inactive.

For the molecule `CC/C=C/CCO`, the outcome in [1], in [2], in [3], in assay [4], in [5] and in [6] was inactive. Further, the result in [7], in assay [8], in [9], in assay [10], in assay [11] and in assay [12] was inactive. The call in assay [13], in assay [14], in assay [15], in assay [16], in [17] and in [18] was inactive. The call in assay [19] was inactive. In assay [20], the AC50 is 40.5 µM (active).

On to `C=CCOC(=O)C(=C)C`, for which the outcome in [1], in assay [2], in assay [3], in assay [4], in assay [5] and in assay [6] was inactive. For the same molecule, the molecule was called inactive in assay [7], in assay [8], in assay [9], in assay [10], in [11] and in assay [12]. Moreover, the molecule was called inactive in [13], in assay [14], in assay [15], in assay [16], in assay [17] and in assay [18]. Moreover, the result in [19] and in assay [20] was inactive.

As for `Cc1cc2nc3c(=O)[nH]c(=O)nc-3n(C[C@H](O)[C@H](O)[C@H](O)CO)c2cc1C`, the outcome in assay [1], in assay [2], in [3], in assay [4], in assay [5] and in assay [6] was inactive. In addition, the call in assay [7], in assay [8], in assay [9], in assay [10], in assay [11] and in [12] was inactive. Also, the molecule was classed as inactive in assay [13], in [14], in [15], in assay [16], in assay [17] and in assay [18]. For the same molecule, the molecule was called inactive in assay [19]. Moreover, the AC50 in [20] is 47.2 µM (active).

Consider `NCc1ccccc1`, for which the molecule was called inactive in assay [1], in assay [2], in [3], in assay [4], in assay [5] and in assay [6]. The call in assay [7], in [8], in assay [9], in [10], in [11] and in assay [12] was inactive. In addition, the outcome in assay [13], in assay [14], in [15], in assay [16], in assay [17] and in [18] was inactive. Moreover, the molecule was called inactive in [19] and in assay [20].
